Screens from PubChem.
Most compounds without a hit are left out; they make up all but 3.6% or so of the library.
GALK inhibitor – inhibits human galactokinase; recombinant GALK, Kinase-Glo ATP luminescence, 1 h; 44,000 tested, under 10 active; P51570; Potency, µM (top dose mostly 57.5 µM), for the others: at the top dose activity, negative = inhibition, hits mostly inhibitors;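 also: plate controls were full GALK reaction for no effect and reaction lacking GALK for full effect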
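Luminescent ATP-depletion readout (Kinase-Glo Plus, 10 min) after 1 h RT reaction of 5 nM GALK, 35 uM ATP, 100 uM galactose, pH 8.0 HEPES buffer. Decreased kinase activity scored as inhibition.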
HTT promoter inh – inhibitors of huntingtin promoter activity; HEK293 HTT promoter firefly luciferase reporter, 24 h; Potency, µM (series often up to 57.5 µM), for the others: at the top dose activity change, negative = inhibition, actives largely listed as inhibitors; hit rate 0.93% among 48,000; also: potency is read from the fitted curve at half-maximal effect; nearly all actives have a fitted effect of over 50% in size
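HEK293 Fluc reporter, 2,500 cells/well, 24 h pre-culture; cpds up to 57.5 uM final, 24 h 37 degrees C; Dual-Glo, 10 min RT; normalized vehicle = 0%, zero RLU = -100%.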
B2AR arrestin ag – ADRB2 beta-arrestin recruitment; P07550; HTLA Tango cells, beta-arrestin recruitment, luciferase luminescence, 18 h; Potency, µM (titrated, usually from 46.1 µM), hits mostly activators; 44,000 tested, under 10 active; AID 1347077;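 also: potency is read from the fitted curve at half-maximal effect; 0% = DMSO and full agonism = EC100 isoproterenol or metaproterenol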
Target sequence (P07550 whole entry, looked up): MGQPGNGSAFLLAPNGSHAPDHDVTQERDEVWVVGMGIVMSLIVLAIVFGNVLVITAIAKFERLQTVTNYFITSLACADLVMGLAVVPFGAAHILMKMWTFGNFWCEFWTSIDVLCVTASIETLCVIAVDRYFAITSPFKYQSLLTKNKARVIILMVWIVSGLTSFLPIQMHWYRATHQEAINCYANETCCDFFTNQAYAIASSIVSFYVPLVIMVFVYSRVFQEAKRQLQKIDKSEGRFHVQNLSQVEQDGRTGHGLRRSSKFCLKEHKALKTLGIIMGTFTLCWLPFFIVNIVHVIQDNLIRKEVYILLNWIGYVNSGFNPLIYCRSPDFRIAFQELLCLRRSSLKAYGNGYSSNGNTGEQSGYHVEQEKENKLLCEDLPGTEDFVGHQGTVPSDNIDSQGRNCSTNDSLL
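Tango cells (recombinant beta2-AR, beta-arrestin, tTA-driven luciferase), 1500/well in DMEM 1% FBS, treated 18 h at 37 °C with compounds up to 46 µM; luciferin mix added, luminescence read after 15 min; %activity curves fitted and curve-classed.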
HTT-AS act – activators of huntingtin-antisense promoter activity; HEK293 HTT-AS promoter firefly luciferase reporter, 24 h; response scale: percent change from vehicle, -100% = no light; Potency, µM (doses to about 57.5 µM), for inactives: at the top dose activity change, positive = activation, usual class: activators; AID 1508624; hit rate 0.24% among 48,000; also: potency is read from the fitted curve at half-maximal effect; nearly all actives have a fitted effect of over 55% in size
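Luminescence was read after Dual-Glo reagent and a 10 min room-temperature incubation. Values were normalized to vehicle (0% activity) and zero RLU (-100% activity). Reporter HEK293 cells had been exposed to compounds (up to 57.5 uM final) for 24 h.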
DRV1 agonist – agonists of human resolvin D1 receptor DRV1 (GPR32) | activation, % at 76.9 µM | CHO-K1 GPR32 beta-arrestin PathHunter luminescence, 90 min; zero percent set by DMSO-only wells | AID 1346428 | hit rate 2.5% among 48,000;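 active = activation of at least 60% and not above a set upper limit, about 1 call in 100 departs from these limits; inconclusive = activation of 40% to 60%, or above that upper limit; inactive = activation under 40%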; also: 0% is about no effect
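Using DMSO wells as EC0, agonist-induced signal was taken as chemiluminescence from beta-Gal reconstituted upon beta-arrestin recruitment to GPR32 in CHO-K1 cells after 90 min compound treatment.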
TSG101-PTAP inh – blocks PTAP binding to human TSG101, validation; Q99816; Fluorescence polarization, FITC-PTAP peptide/Tsg101, 20 min; Potency, µM (series often up to 115 µM), usual class: inhibitors; 44,000 tested, under 10 active; AID 1347069; also: potency is read from the fitted curve at half-maximal effect; 0% is about no effect
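The Tsg101 binding domain, at 10 uM final, is mixed with compound and a FITC peptide bearing the PTAP motif (50 nM final). After 20 min at r.t., polarization is measured; actives defined by CRC class, efficacy cut-off 60% inhibition.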
* = called active by the depositor; ! = repeats disagree; [ ] = another dose, or the depositor's remark. Unless noted, calls follow the shape of the dose curve; as a rule, active = well fitted curve in the direction sought with a large enough effect; inconclusive = small, poorly fitted or top-dose-only effect, or another doubt; inactive = no such curve, though single readings can be large; an effect the other way counts as inactive or inconclusive.

Results for Cc1ccc(NC(=O)CSc2nc(-c3cccs3)nc3cc(=O)[nH]n23)cc1 ?
GALK inhibitor: -6%; B2AR arrestin ag: inactive; DRV1 agonist: 99*; TSG101-PTAP inh: inactive

Results for Cc1cc(C)cc(NC(=O)C2CC(=O)N(c3ccccc3)C2)c1 (stereo not given) ?
GALK inhibitor: 7%; HTT promoter inh: -15%; B2AR arrestin ag: inactive; HTT-AS act: 10%; DRV1 agonist: 118*; TSG101-PTAP inh: inactive

What do the screens show for `Cc1cccc(NC(=O)CSc2nc3ccc(NC(=O)c4cccs4)cc3s2)c1`?
GALK inhibitor: 1%; HTT promoter inh: -2%; B2AR arrestin ag: inactive; HTT-AS act: -13%; DRV1 agonist: 64*; TSG101-PTAP inh: inactive

What do the screens show for `COc1ccccc1NC(=O)c1sc2nc3c(cc2c1N)CCCCCC3`?
GALK inhibitor: -3%; HTT promoter inh: -24%; B2AR arrestin ag: inactive; HTT-AS act: -23%; DRV1 agonist: 31; TSG101-PTAP inh: inactive

Results for Cc1ccc(S(=O)(=O)Nc2cc(Cl)ccc2C(=O)Nc2nc(-c3ccccc3)cs2)cc1 ?
HTT promoter inh: inconclusive; HTT-AS act: -16%

What do the screens show for `CC1=C(CC(=O)O)c2cc(F)ccc2C1=Cc1ccc(S(C)=O)cc1` (stereo not given)?
HTT promoter inh: inconclusive; HTT-AS act: -54%

What do the screens show for `COC(=O)c1c(C)oc2ccc(N(C(=O)c3ccncc3)S(=O)(=O)c3ccc(OC)cc3)cc12`?
GALK inhibitor: -1%; HTT promoter inh: 2.2µM*; B2AR arrestin ag: inactive; HTT-AS act: -68%; DRV1 agonist: 23; TSG101-PTAP inh: inactive

How did COc1ccc2sc(N(Cc3cccnc3)C(=O)c3cccs3)nc2c1 do in these assays?
GALK inhibitor: 0%; HTT promoter inh: 14µM*; B2AR arrestin ag: inactive; HTT-AS act: -32%; DRV1 agonist: 1; TSG101-PTAP inh: inactive

Results for CCOc1cc(C(Nc2cc(C)ccn2)c2ccc3cccnc3c2O)ccc1OC (stereo not given) ?
GALK inhibitor: 3%; HTT promoter inh: 35µM*; B2AR arrestin ag: inconclusive; HTT-AS act: -39%; DRV1 agonist: 2; TSG101-PTAP inh: inactive

What do the screens show for `COc1ccccc1CNC(=O)C(=O)NCC(c1cccnc1)N1CCN(c2ccc(F)cc2)CC1` (stereo not given)?
GALK inhibitor: -4%; HTT promoter inh: inconclusive; B2AR arrestin ag: inactive; HTT-AS act: -46%; DRV1 agonist: 2; TSG101-PTAP inh: inactive

What do the screens show for `Cc1ccc(/C=C/C(=O)Nc2nc(-c3cccs3)ns2)cc1`?
GALK inhibitor: 0%; HTT promoter inh: -8%; B2AR arrestin ag: inactive; HTT-AS act: -19%; DRV1 agonist: 70*; TSG101-PTAP inh: inactive

What do the screens show for `Cc1nc2cc(-c3cccc(F)c3)nn2c(C)c1CCC(=O)N1CCN(c2ccc(F)cc2)CC1`?
GALK inhibitor: 9%; HTT promoter inh: inconclusive; B2AR arrestin ag: inactive; HTT-AS act: -61%; DRV1 agonist: -2; TSG101-PTAP inh: inactive

Results for Nc1ncnc2c1c(-c1cccc(OCc3ccccc3)c1)cn2C1CC(CN2CCCC2)C1 (stereo not given) ?
HTT promoter inh: -27%; HTT-AS act: -12%

Results for Cc1ccc(OCCn2c(COc3ccc(Cl)cc3)nc3ccccc32)cc1 ?
GALK inhibitor: 7%; HTT promoter inh: inconclusive; B2AR arrestin ag: inactive; HTT-AS act: 15%; DRV1 agonist: 9; TSG101-PTAP inh: inactive

What do the screens show for `CC(C)NC(=O)c1ccc(C=O)cc1`?
HTT promoter inh: 1%; HTT-AS act: inconclusive; DRV1 agonist: -1

How did CC1=C(C(=O)OC2CCCC2)C(c2cccc(Cl)c2Cl)CC(=O)N1 (stereo not given) do in these assays?
GALK inhibitor: -6%; HTT promoter inh: inconclusive; B2AR arrestin ag: inactive; HTT-AS act: -37%; DRV1 agonist: 83*; TSG101-PTAP inh: inactive

What do the screens show for `N#Cc1c(-n2ncnc2-c2ccccc2C(F)(F)F)sc2c1CCCCC2`?
GALK inhibitor: -2%; HTT promoter inh: 1.1µM*; B2AR arrestin ag: inactive; HTT-AS act: -53%; DRV1 agonist: -13; TSG101-PTAP inh: inactive

How did CCOc1ccc(CNC(=O)C2CCCN(c3nn4cc(-c5ccc(F)cc5)nc4s3)C2)cc1 (stereo not given) do in these assays?
GALK inhibitor: 4%; HTT promoter inh: inconclusive; B2AR arrestin ag: inactive; HTT-AS act: -62%; DRV1 agonist: 6; TSG101-PTAP inh: inactive

Results for CCOc1ccc(Nc2oc(-c3ccc(COc4ccc(OC)cc4)o3)nc2C#N)cc1 ?
GALK inhibitor: 5%; HTT promoter inh: 22%; B2AR arrestin ag: inactive; HTT-AS act: 2%; DRV1 agonist: 86*; TSG101-PTAP inh: inactive

How did Cc1cc(OCC(O)CN2CCN(c3cccc(Cl)c3)CC2)ccc1Cl (stereo not given) do in these assays?
GALK inhibitor: 1%; HTT promoter inh: -10%; B2AR arrestin ag: inactive; HTT-AS act: 1%; DRV1 agonist: 70*; TSG101-PTAP inh: inactive

Results for COC(=O)COc1ccc2oc(-c3ccc(OC)cc3)cc(=O)c2c1 ?
GALK inhibitor: inconclusive; HTT promoter inh: 76%; B2AR arrestin ag: inactive; HTT-AS act: inconclusive; DRV1 agonist: -2; TSG101-PTAP inh: inactive

Results for COc1cc([C@@H]2c3cc4c(cc3[C@@H](O[C@@H]3O[C@@H]5CO[C@@H](C)O[C@@H]5[C@H](O)[C@@H]3O)[C@H]3COC(=O)[C@H]23)OCO4)cc(OC)c1O ?
HTT promoter inh: -29%; HTT-AS act: -38%

Results for CCN(CC)c1cc(C)c2cc(NC(=O)c3cccc(OC)c3OC)ccc2n1 ?
GALK inhibitor: 7%; HTT promoter inh: -7%; B2AR arrestin ag: inactive; HTT-AS act: -6%; DRV1 agonist: 95*; TSG101-PTAP inh: inactive

How did Cc1ccc(NC(=O)Cn2c(=O)oc3cc(S(=O)(=O)N4CCCCC4)ccc32)c(C)c1 do in these assays?
GALK inhibitor: -2%; HTT promoter inh: inconclusive; B2AR arrestin ag: inactive; HTT-AS act: -45%; DRV1 agonist: 115*; TSG101-PTAP inh: inactive

Results for CC(C)(C)c1cnc(CSc2cnc(NC(=O)C3CCNCC3)s2)o1 ?
HTT promoter inh: inconclusive; HTT-AS act: -43%

What do the screens show for `Cn1cc(-c2[nH]c3cc(NC(=O)[C@H](N)C4CCCCC4)cc4c3c2C=NNC4=O)cn1`?
HTT promoter inh: inconclusive; HTT-AS act: -33%

Results for CC(C)(CC(=O)OCC(=O)Nc1ccc(F)c(Cl)c1)CC1=NS(=O)(=O)c2ccccc2N1 ?
GALK inhibitor: 2%; HTT promoter inh: inconclusive; B2AR arrestin ag: inactive; HTT-AS act: -39%; DRV1 agonist: 115*; TSG101-PTAP inh: inactive
